Compound activity: PubChem, Broad Institute
C_diff_HTS = C. difficile growth inhibitors, primary screen, HTS; Clostridium difficile clinical isolate growth, OD600, 24 h; hits give low values; hit rate 0.25% among 86,000; AID 1259249, 2017; growth activity, negative = inhibition, % at 16 µg/mL (by protocol);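 active = mean growth activity at or below -80% and every replicate also at or below -80%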;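 also: 0% = DMSO wells and -100% = levofloxacin 16 µg/mL wells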
* hit, by the source's call. Shown is part of a subset that was picked to be rich in hits.

SMILES C_diff_HTS
CC(C)NC(=O)N(C)C[C@H]1OCCCC[C@H](C)Oc2ccc(NC(=O)c3ccccc3)cc2C(=O)N([C@H](C)CO)C[C@H]1C 21
C[C@H]1CCCCO[C@H](CN(C)CC2CC2)[C@@H](C)CN([C@@H](C)CO)C(=O)c2cc(NC(=O)Nc3ccc(C(F)(F)F)cc3)ccc2O1 0
COc1ccc2c3c(n(C)c2c1)[C@H](CO)N(C(=O)CC1CC1)CC31CCN(C(=O)CC2CC2)CC1 9
COc1ccc(NC(=O)Nc2cccc3c2O[C@H](CN(C)Cc2ccc(C(F)(F)F)cc2)[C@@H](C)CN([C@H](C)CO)C3=O)cc1 5
Cc1noc(C)c1S(=O)(=O)N(C)C[C@H]1Oc2ccc(NC(=O)CCCCCC(=O)Nc3ccccc3N)cc2CC(=O)N([C@H](C)CO)C[C@@H]1C 5
CC(C)CC#Cc1ccc([C@H]2[C@H](CO)N3CCCCN(C(=O)Nc4ccccc4)C[C@@H]23)cc1 -98*
CO[C@H]1CN(C)C(=O)c2ccc(NC(=O)Nc3cc(Cl)cc(Cl)c3)cc2OC[C@@H](C)NC[C@H]1C -53
C[C@@H]1CN([C@@H](C)CO)C(=O)c2cc(NC(=O)Nc3cccc4ccccc34)ccc2O[C@@H](C)CCCCO[C@H]1CN(C)S(=O)(=O)c1ccc(F)cc1 0
CC(C)C#Cc1cnc2c(c1)C(=O)N([C@H](C)CO)C[C@H](C)[C@H](CN(C)C(=O)c1cccnc1)O2 1
CN(C)CC(=O)N[C@@H]1CC[C@@H](CCNC(=O)Nc2ccc(C(F)(F)F)cc2)O[C@@H]1CO -100*
C[C@@H]1CN([C@@H](C)CO)C(=O)c2cc(NS(C)(=O)=O)ccc2O[C@@H](C)CCCCO[C@H]1CN(C)C(=O)Nc1ccc(C(F)(F)F)cc1 7
C[C@H]1CN([C@@H](C)CO)C(=O)c2cccc(NC(=O)CCCCCC(=O)Nc3ccccc3N)c2O[C@@H]1CN(C)Cc1ccc(-c2ccccc2)cc1 -14
C[C@@H]1CN([C@H](C)CO)S(=O)(=O)c2ccc(/C=C/c3ccccc3)cc2O[C@H]1CN(C)Cc1ccc(C(=O)O)cc1 -98*
N#Cc1cccc(-c2ccc3c(c2)[C@@H]2[C@@H](CCN2Cc2cncnc2)[C@H](CO)N3)c1 -10
CO[C@@H]1CN(C)C(=O)c2cc(NC(=O)Nc3ccc(Cl)cc3)ccc2OC[C@@H](C)NC[C@@H]1C -2
